{
  "source": "PubChem BioAssay (EPA / NIEHS)",
  "note": "Values joined by “and” are separate entries in the source; they are usually repeats but may differ in a detail not shown here. Identical values can stand only once. A structure can be active in one record and inactive in another. Active and inactive are the calls of the source. How the source made its calls: active means hit-call score of the fitted dose curve at least 0.9, where 1 is the maximum; inactive means score below 0.9.",
  "data": [
    {"read-out": "Thrombomodulin, THBD (gene 7056)", "experiment": "BSK_LPS_Thrombomodulin: BioMAP Diversity Plus: LPS Assay for Thrombomodulin Biomarker Activity (AID 2284296)", "conditions": "primary human HUVEC with PBMC", "description": "BSK_LPS is a cell-based, multiplexed-readout assay that uses umbilical vein endothelium and peripheral blood mononuclear cells, a human vascular primary cell co-culture, with measurements taken at 24 hours after chemical dosing in a 96-well plate.BSK_LPS_Thrombomodulin is an assay component measured in the BSK_LPS assay. It measures Thrombomodulin antibody related to regulation of gene expression using ELISA technology.Data from the assay component BSK_LPS_Thrombodulin was analyzed at the endpoint, BSK_LPS_Thrombomodulin, in the positive analysis fitting direction relative to DMSO as the negative control and baseline of activity. Using a type of binding reporter, gain or loss-of-signal activity can be used to understand protein changes. To generalize the intended target to other relatable targets, this assay endpoint is annotated to the 'gpcr' intended target family, where the subfamily is 'rhodopsin-like receptor'.\nThe levels of cell surface (or secreted, indicated by the prefix \"s\") biomarker endpoints were measured by ELISA. Overt cytotoxicity to cells in confluent adherent cultures (all systems other than the BT system) was assessed by measuring total protein levels using sulforhodamine B (SRB) staining in parallel cultures at the time of biomarker measurements, indicated as SRB endpoints. For proliferation assays for adherent cell types, individual cell types are cultured at sub-confluence and relative cell numbers quantified by SRB staining at time points optimized for each system (48 h: 3C and CASM3C systems; 72 h: BT and HDF3CGF systems; 96 h: SAg system). SRB was performed by staining cells with 0.1% SRB after fixation with 10% TCA and reading wells at 560 nm.Viability and proliferation of PBMC (T cells) was quantified by Alamar Blue reduction for the SAg and BT systems. For PBMC viability (referred to as PBMC Cytotoxicity within the assay endpoint names), cells were plated (75,000/well in a 96-well plate) and then chemical samples added for 1 h before addition of activators, SEB and TSST-1 (20 ng/mL final concentration each). Cells were incubated for 90 h. Then, Alamar Blue (20 uL/well) (Invitrogen, Cat DAL1100) was added for 6 h, and the plates were read with a fluorescence microplate reader at 546/580 nm (excitation/emission). For PBMC proliferation, cells were plated and activated as above but incubated for only 16 h prior to addition of Alamar Blue. Plates were read after 6 h.", "values": [
      {"compound": "CCCC(C)C(=O)OCC", "note": "(stereo not given)", "outcome": "inactive"},
      {"compound": "CC(CCC(=O)O)(c1ccc(O)cc1)c1ccc(O)cc1", "outcome": "inactive"},
      {"compound": "CC(C)C(=O)OCCc1ccccc1", "outcome": "inactive"},
      {"compound": "C[N+](C)(C)CCCNS(=O)(=O)C(F)(F)C(F)(F)C(F)(F)C(F)(F)C(F)(F)C(F)(F)C(F)(F)C(F)(F)F", "AC50": "21.4 µM (active)", "outcome": "inactive"},
      {"compound": "CCCCCCCCCCCC(=O)N(C)CC(=O)O", "outcome": "inactive"},
      {"compound": "c1ccc(Nc2cccc3ccccc23)cc1", "AC50": "33.7 µM (active) and 31.2 µM (active)"},
      {"compound": "Nc1nc(N)nc(-c2ccccc2)n1", "outcome": "inactive"},
      {"compound": "O=C(O)C(F)(F)C(F)(F)C(F)(F)C(F)(F)C(=O)O", "outcome": "inactive"},
      {"compound": "Oc1ccccc1Cc1ccccc1O", "outcome": "inactive"}
    ]}
  ]
}
